Data taken from PubChem BioAssay (NCI).
About 79,000 compounds went through this panel and 15% of them were active in at least one assay; those are over-represented in the sample as a whole. Calls of active or inactive are those of the source. Cut-off read from the data, not from the text of the source: active = growth inhibition above about 70%; inactive = the rest.

How the values were obtained:
[1] = NCI Yeast Anticancer Drug Screen. Data for the rad52 strain (AID 147);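 note: 0% = growth of vehicle-treated control cultures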; details: S. cerevisiae rad52 mutant growth inhibition, stronger effect = higher value
In short: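 Screen used a yeast mutant impaired in DNA repair. After compound exposure, growth was measured. Values reflect inhibition compared with vehicle-treated cells.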

[2] = NCI Yeast Anticancer Drug Screen. Data for the wt1 strain (AID 149);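 note: 0% = growth of vehicle-treated wt1 cultures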; details: S. cerevisiae wt1 strain (SPY 50644) growth inhibition, stronger effect = higher value
In short: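 wt1 strain grown with compound or vehicle; inhibition taken from the growth difference.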

[3] = NCI Yeast Anticancer Drug Screen. Data for the rad50EPP+ strain (AID 151);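 note: 0% = growth of vehicle-treated control cultures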; details: S. cerevisiae rad50 mutant strain, stronger effect = higher value
In short: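 Exposing the rad50EPP+ strain to each compound, growth was compared with vehicle-only cultures to give inhibition.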

[4] = NCI Yeast Anticancer Drug Screen. Data for the mgt1 strain (AID 153); details: S. cerevisiae mgt1 mutant growth inhibition, stronger effect = higher value
In short: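 Genetically defined yeast (mgt1) treated with compound; inhibition of growth expressed against vehicle-treated controls.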

[5] = NCI Yeast Anticancer Drug Screen. Data for the rad50 strain (AID 155);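 note: 0% = growth of vehicle-only cultures of the same strain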; details: S. cerevisiae rad50 strain growth inhibition, stronger effect = higher value
In short: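 DNA repair mutant yeast, compound exposure, growth read-out; inhibition is taken relative to vehicle.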

[6] = NCI Yeast Anticancer Drug Screen. Data for the mec2-1 strain (AID 157); details: S. cerevisiae mec2-1 strain, stronger effect = higher value
In short: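 Readout is yeast growth inhibition, normalised to vehicle-treated controls, in the mec2-1 strain exposed to compound.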

[7] = NCI Yeast Anticancer Drug Screen. Data for the rad14 strain (AID 159);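 note: 0% = growth of vehicle-treated control cultures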; details: S. cerevisiae rad14 strain growth inhibition, stronger effect = higher value
In short: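 DNA repair-defective yeast, compound-exposed; % growth inhibition derived by comparison with vehicle-treated controls.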

[8] = NCI Yeast Anticancer Drug Screen. Data for the sgs1 mgt1 strain (AID 161);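 note: 0% = growth of cultures given vehicle only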; details: S. cerevisiae sgs1 mgt1 strain, stronger effect = higher value
In short: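 Growth of a repair-deficient yeast mutant was monitored after compound treatment and expressed as inhibition relative to vehicle-treated cultures.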

[9] = NCI Yeast Anticancer Drug Screen. Data for the CLN2oe strain (AID 163);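 note: 0% = growth of vehicle-only control cultures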; details: S. cerevisiae CLN2oe strain, stronger effect = higher value
In short: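 Values reflect how much compound exposure reduced yeast growth, referenced to vehicle-exposed cells. Assay organism is a strain with a defined genetic change affecting cell-cycle control.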

[10] = NCI Yeast Anticancer Drug Screen. Data for the cln2 rad14 strain (AID 165);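 note: 0% = growth equal to vehicle treated cultures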; details: S. cerevisiae cln2 rad14 strain, stronger effect = higher value
In short: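 Relative to vehicle controls, growth inhibition of compound-treated cln2 rad14 yeast was recorded.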

[11] = NCI Yeast Anticancer Drug Screen. Data for the bub3 strain (AID 167); details: S. cerevisiae bub3 mutant strain, stronger effect = higher value
In short: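 In this screen, a yeast mutant lacking normal mitotic checkpoint function is challenged with compound. Relative growth versus vehicle gives the inhibition value.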

[12] = NCI Yeast Anticancer Drug Screen. Data for the wt2 strain (AID 169);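 note: 0% = growth of vehicle-treated yeast cultures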; details: S. cerevisiae wt2 strain growth inhibition, stronger effect = higher value
In short: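 Values express reduction in yeast growth under compound treatment, referenced to vehicle-treated cells.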

[13] = NCI Yeast Anticancer Drug Screen. Data for the mlh1 strain (AID 171);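 note: 0% = growth of vehicle-treated control cultures of the same strain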; details: S. cerevisiae mlh1 strain growth inhibition, stronger effect = higher value
In short: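 Steps: expose the defined-mutant yeast strain to compound; expose a parallel culture to vehicle; measure growth; express compound effect as inhibition relative to the vehicle culture.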

[14] = NCI Yeast Anticancer Drug Screen. Data for the sgs1 strain (AID 173);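 note: 0% = growth of vehicle-only control cultures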; details: S. cerevisiae sgs1 mutant, stronger effect = higher value
In short: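 Treat defined-mutant yeast with compound; measure growth; calculate inhibition relative to vehicle-treated cells.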

[15] = NCI Yeast Anticancer Drug Screen. Data for the mlh1 rad18 strain (AID 175); details: S. cerevisiae mlh1 rad18 strain growth inhibition, stronger effect = higher value
In short: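 Test agents were incubated with a yeast strain of defined genotype (DNA damage repair defect). Inhibition of growth was derived by comparison with vehicle-exposed cultures.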

[16] = NCI Yeast Anticancer Drug Screen. Data for the rad18 strain (AID 177); details: S. cerevisiae rad18 mutant growth inhibition, stronger effect = higher value
In short: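 A genetically defined yeast mutant impaired in DNA damage repair was treated with test compounds, then its growth was measured against cultures receiving vehicle alone.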

[17] = at 5.0 µM (retest, dose inferred, filed as 0.5)
[18] = at 50.0 µM (retest, dose inferred, filed as 5.0)

Measured: growth inhibition

Cc1cc(C(C)(C)C)c(OCCCN2CCOCC2)c(C(C)(C)C)c1
active: [1]; at 100.0 µM 96% | [4]; at 100.0 µM 99% | [5]; at 50.0 µM 75.5% | [5]; at 100.0 µM 94% | [6]; at 100.0 µM 98% | [7]; at 100.0 µM 99% | [8]; at 50.0 µM 82.2% | [9]; at 100.0 µM 97% | [11]; at 50.0 µM 75.5% | [11]; at 100.0 µM 94% | [12]; at 100.0 µM 98% | [13]; at 100.0 µM 97% | [14]; at 100.0 µM 98% | [15]; at 50.0 µM 83.8% | [16]; at 100.0 µM 98%
inactive: [1]; at 1.2 µM -5% | [1]; at 3.7 µM -9% | [1]; at 11.0 µM -14% | [1]; at 33.0 µM -3% | [2]; at 1.2 µM -1% | [2]; at 3.7 µM 0% | [2]; at 11.0 µM -3% | [2]; at 33.0 µM -7% | [2]; at 100.0 µM 62% | [3]; at 1.2 µM 0% | [3]; at 3.7 µM 3% | [3]; at 11.0 µM 3% | [3]; at 33.0 µM 19% | [3]; at 100.0 µM 47% | [4]; at 1.2 µM 0% | [4]; at 3.7 µM -4% | [4]; at 11.0 µM -9% | [4]; at 33.0 µM 4% | [5]; at 1.2 µM -1% | [5]; at 3.7 µM -6% | [5]; [17] 5% | [5]; at 11.0 µM 5% | [5]; at 33.0 µM 8% | [5]; [18] 50% | [6]; at 1.2 µM -1% | [6]; at 3.7 µM -5% | [6]; [17] -2% | [6]; at 11.0 µM -8% | [6]; at 33.0 µM -4% | [6]; [18] 12% | [6]; at 50.0 µM 59.5% | [7]; at 1.2 µM -2% | [7]; at 3.7 µM -1% | [7]; at 11.0 µM -5% | [7]; at 33.0 µM 15% | [8]; [17] 2% | [8]; [18] -10% | [9]; at 1.2 µM -5% | [9]; at 3.7 µM -4% | [9]; at 11.0 µM -15% | [9]; at 33.0 µM -17% | [10]; [17] -21% | [10]; [18] -81% | [10]; at 50.0 µM 24.3% | [11]; at 1.2 µM -5% | [11]; at 3.7 µM -1% | [11]; [17] -15% | [11]; at 11.0 µM -32% | [11]; at 33.0 µM 6% | [11]; [18] -10% | [12]; at 1.2 µM -2% | [12]; at 3.7 µM -3% | [12]; at 11.0 µM -8% | [12]; at 33.0 µM 9% | [13]; at 1.2 µM 3% | [13]; at 3.7 µM 2% | [13]; at 11.0 µM -3% | [13]; at 33.0 µM -16% | [14]; at 1.2 µM 0% | [14]; at 3.7 µM 0% | [14]; at 11.0 µM 0% | [14]; at 33.0 µM 25% | [15]; [17] -7% | [15]; [18] 48% | [16]; at 1.2 µM -1% | [16]; at 3.7 µM -7% | [16]; at 11.0 µM -19% | [16]; at 33.0 µM -9%

CN(C)CCNC(=O)c1cccc2cc([N+](=O)[O-])ccc12
inactive: [1]; at 1.2 µM 14% | [1]; at 3.7 µM 20% | [1]; at 11.0 µM 61% | [2]; at 1.2 µM 13% | [2]; at 3.7 µM 8% | [2]; at 11.0 µM 41% | [3]; at 1.2 µM 5% | [3]; at 3.7 µM 21% | [3]; at 11.0 µM 64% | [4]; at 1.2 µM -1% | [4]; at 3.7 µM 4% | [4]; at 11.0 µM 33% | [5]; at 1.2 µM 35% | [5]; at 3.7 µM 42% | [5]; [17] 38% | [6]; at 1.2 µM -6% | [6]; at 3.7 µM 8% | [6]; [17] 11% | [6]; at 11.0 µM 20% | [7]; at 1.2 µM -1% | [7]; at 3.7 µM 10% | [7]; at 11.0 µM 47% | [8]; [17] -2% | [8]; [18] 68% | [9]; at 1.2 µM 15% | [9]; at 3.7 µM 20% | [9]; at 11.0 µM 43% | [9]; at 33.0 µM 56% | [10]; [17] 23% | [10]; [18] 55% | [11]; at 1.2 µM -12% | [11]; at 3.7 µM -27% | [11]; [17] 8% | [11]; at 11.0 µM -18% | [11]; at 33.0 µM 51% | [11]; [18] 67% | [12]; at 1.2 µM -13% | [12]; at 3.7 µM -10% | [12]; at 11.0 µM 5% | [12]; at 33.0 µM 60% | [13]; at 1.2 µM -7% | [13]; at 3.7 µM 6% | [13]; at 11.0 µM 33% | [13]; at 33.0 µM 69% | [14]; at 1.2 µM 16% | [14]; at 3.7 µM 22% | [14]; at 11.0 µM 49% | [15]; [17] 18% | [15]; at 50.0 µM 45.6% | [16]; at 1.2 µM 7% | [16]; at 3.7 µM 5% | [16]; at 11.0 µM 23%
active: [1]; at 33.0 µM 92% | [1]; at 100.0 µM 96% | [2]; at 33.0 µM 80% | [2]; at 100.0 µM 93% | [3]; at 33.0 µM 91% | [3]; at 100.0 µM 95% | [4]; at 33.0 µM 78% | [4]; at 100.0 µM 92% | [5]; at 11.0 µM 77% | [5]; at 33.0 µM 93% | [5]; [18] 92% | [5]; at 50.0 µM 86.5% | [5]; at 100.0 µM 97% | [6]; at 33.0 µM 70% | [6]; [18] 72% | [6]; at 50.0 µM 82.7% | [6]; at 100.0 µM 93% | [7]; at 33.0 µM 80% | [7]; at 100.0 µM 93% | [8]; at 50.0 µM 84.3% | [9]; at 100.0 µM 84% | [10]; at 50.0 µM 71% | [11]; at 50.0 µM 82.8% | [11]; at 100.0 µM 85% | [12]; at 100.0 µM 87% | [13]; at 100.0 µM 92% | [14]; at 33.0 µM 79% | [14]; at 100.0 µM 93% | [15]; [18] 86% | [16]; at 33.0 µM 70% | [16]; at 100.0 µM 90%
